# Compound activity: PubChem BioAssay, National Center for Advancing Translational Sciences (NCATS)
# A selection: hits, their analogues and other compounds. The true share with any hit is near 3.3%.
# VACV Venus inh: vaccinia inhibition (Venus reporter) | actives 0.46% (n = 330,000) | Vaccinia virus Venus reporter expression, fluorescence | Potency, µM (top dose mostly 36.5 µM), for inactives: at the highest dose activity change, negative = inhibition, actives largely listed as inhibitors; calls by dose curve; tested in A549 cells; also: nearly all actives have a fitted effect of over 30% in size
# Vaccinia mCherry: inhibitors of vaccinia virus infection (mCherry reporter signal); Vaccinia virus mCherry reporter infection, fluorescence; Potency, µM (series often up to 36.5 µM), for the others: top-dose activity change, negative = inhibition, most hits filed as inhibitors; actives 0.63% (n = 310,000); AID 720579; calls by dose curve; tested in A549 cells; also: nearly all actives have a fitted effect of over 35% in size
# HCV inhibitor: inhibitors of hepatitis C virus infection | Huh7.5.1 HCVcc-Cre infection, luciferase reporter, 44 h | Potency, µM (highest dose often 41.8 µM), for the others: top-dose activity change, negative = inhibition, hits mostly inhibitors | actives 3.4% (n = 340,000); active = well fitted inhibition curve with a large enough effect; inconclusive = small, poorly fitted or top-dose-only effect, or another doubt; inactive = no such curve, though single readings can be large or run the other way
#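 Compounds are dispensed onto cells plated 4 h earlier at 1,000 per well, with HCVcc-Cre virus (about 0.5 moi) added next. Following 44 h of culture, luminescent signal is measured for 15 sec after 15 min with substrate at room temperature.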
# An asterisk follows results filed as active; i = inactive; u = inconclusive; x = no result given; [ ] = remark or other dose. % is scaled to controls: 0 for no effect and ±100 for the full control effect; potency is read from the fitted curve at half-maximal effect.
SMILES,VACV Venus inh,Vaccinia mCherry,HCV inhibitor
CC(=O)c1cccc(NC(=O)c2ccc(NC(=O)CC3SC(N4CCCCC4)=NC3=O)cc2)c1 (stereo not drawn),-5.6%,-2.3%,-15.5%
CC(C)CC(=O)Nc1nc(-c2ccc(S(=O)(=O)N3CCOCC3)cc2)cs1,-7.8%,-1.5%,u
CC(C)N(C(=O)[C@H]1CC(CC(=O)NCCC2=CCCCC2)C(=O)N2CCc3c([nH]c4ccccc34)[C@]12C)C(C)C (stereo partly drawn),-11.3%,-12.0%,0.562µM*
CCOC(=O)c1scc(-c2ccc(C)cc2)c1S(=O)(=O)N1CCN(c2ccccc2F)CC1,-5.2%,1.2%,x
Cc1cccc(C(=O)Oc2c(Br)cc(Br)cc2/C=N/NC(=O)c2ccncc2)c1,7.5%,-11.0%,0.4%
CC(=O)c1ccccc1NC(=O)c1ccc2c(c1)NC(=O)C(C)S2 (stereo not drawn),0.3%,2.2%,11.2µM*
COC(=O)c1cc(CNC(=O)c2ccc(S(=O)(=O)N(C)c3ccccc3)cc2)ccc1OC,-21.8%,-7.1%,3.98µM*
Clc1ccc(C(c2ccccc2)N2CCN(c3ccccn3)CC2)cc1 (stereo not drawn),-5.1%,-20.9%,-15.1%
CN(C)CCNC(=O)c1cccc2ccc(-c3ccc(-c4ccccc4)cc3)nc12,12.6µM*,u,u
CCCOc1ccc(CCCN=C(N)N)cc1Cl,u,-29.6%,8.91µM*
COc1ccc2nc(C)cc(N/N=C/c3ccc(F)cc3)c2c1,10µM*,u,u
O=C1C(Cl)=C(Cl)C(=O)C(Cl)=C1Cl,-7.0%,i,x
COc1ccc(/C=C/C(=O)c2ccc(C(=O)/C=C/c3ccc(OC)c(OC)c3)cc2)cc1OC,x,x,4.47µM*
C/C(=N\Nc1cc(N2CCOCC2)nc(C)n1)c1ccc(F)cc1,-12.9%,i,u
CCNc1nc(NC(C)C)nc(N(C#N)CCOc2ccc(Cl)cc2Cl)n1,x,x,5.01µM*
CCCCC1(Cc2ccc([N+](=O)[O-])cc2)C(=O)N(c2ccccc2)N(c2ccccc2)C1=O,u,u,12.6µM*
O=C1C(=O)c2cccnc2-c2ncccc21,14.1µM*,6.31µM*,x
CCN1CCN(S(=O)(=O)c2ccc(Cl)c(C(=O)N(CCc3ccccc3)Cc3ccccc3)c2)CC1,x,x,12.6µM*
S=C1SCN(Cc2cccs2)CN1Cc1cccs1,-10.7%,-3.5%,x
COc1cc(NC(=O)CC2C(=O)N(c3cccc(C)c3)C(=O)N2Cc2ccc(F)cc2)cc(OC)c1 (stereo not drawn),-14.3%,-10.9%,x
CN1CCN(S(=O)(=O)c2ccc(NC(=O)c3cccc(S(=O)(=O)N4CCCC4)c3)cc2)CC1,u,-3.2%[1.46 µM],u
COC(=O)C[C@H]1C[C@@H]2c3cc(NS(=O)(=O)c4cccc(OC)c4)ccc3O[C@@H]2[C@@H](CO)O1,-11.8%,-24.1%,x
CC(=O)c1ccc(NC(=O)CN2CCC(C(=O)c3ccc(F)cc3)CC2)cc1,-10.0%,-18.6%,u
CS(=O)(=O)c1nc(-c2ccccc2)cc(C(F)(F)F)n1,u,14.1µM*,10µM*
CN(C)CCCN(C(=O)c1ccco1)c1nc(-c2ccc(Cl)cc2)cs1,x,x,11.2µM*
SMILES,VACV Venus inh,Vaccinia mCherry,HCV inhibitor
CC(=O)N(C)c1cccc([N+](=O)[O-])c1,3.6%,i,1.3%
Cc1ccccc1OCc1nnc(SCC(=O)Nc2ccc3c(c2)OCO3)n1C,x,x,-9.7%
Cc1ccc(OCC(=O)Nc2ccc3nc(SCC(=O)N4CCOCC4)sc3c2)cc1,-12.7%,0.5%,x
CNc1cc(C(=O)O)nc2ccccc12,-10.4%,35.8%,x
CCOC(=O)C1CCN(C(=O)c2ccc3c(c2)NC(=O)/C(=C\c2cccc(C)c2)S3)CC1,x,x,11.2µM*
COCOc1cccc(CN2CCC2(C)C(=O)Nc2ccc(C)c(O)c2)c1 (stereo not drawn),-1.8%,21.3%,x
Cc1ccn2c(NC3CCCCC3)c(-c3ccc(C)o3)nc2c1,-14.0%,-10.7%,x
COc1ccc(NC(=O)c2ccc3c(=O)n(-c4ccc(OC)cc4OC)c(=S)[nH]c3c2)c(OC)c1,-25.7%,-8.3%,-12.1%
O=C(NCC1Cc2cc(F)cc(-c3cnccn3)c2O1)c1cccc(Cl)c1 (stereo not drawn),-1.1%,-2.3%,x
O=C(NC(Cc1ccccc1)C(=O)O)/C(=C\c1ccc(Cl)cc1)NC(=O)c1ccco1 (stereo not drawn),4.2%,-14.9%,4.0%
COc1ccccc1N1CCN(c2c(CN3CCCC3)c(=O)oc3ccccc23)CC1,-7.2%,-17.2%,x
Cc1cc(C)cc(Cn2c3ccc(NC(=O)NCc4ccc(F)cc4)cc3c(=O)n2C)c1,-10.1%,-4.3%,x
O=C(NC(=S)NNC(=O)c1ccccc1O)c1ccccc1,-15.5%,u,-21.2%
COCCn1c(N)c(C(=O)c2cccc(S(=O)(=O)N3CCCCCC3)c2)c(=O)[nH]c1=O,x,x,-4.9%
CCCCOc1ccc(CC(N)=O)cc1,-5.4%,i,x
Cc1ccc(NC(=O)C(C)Sc2nc(-c3ccccc3)c(C#N)c(=O)[nH]2)c(C)c1 (stereo not drawn),-4.7%,1.4%,x
CCC12CN3CC(CC)(CN(C1)C3c1c[nH]c3ccccc13)C2=O (stereo not drawn),-27.7%,-12.3%,x
